# Compound activity as filed in PubChem BioAssay.
# FLuc modulator – qHTS profiling assay for firefly luciferase inhibitor/activator using purifed enzyme and Km concentrations of substrates (counterscreen for miR-21 project); AID 588342, 2011; 360,000 tested, 6.9% active; purified FLuc, Km substrates, luminescence inhibition; Potency, µM (top dose mostly 57.5 µM), for inactives: at the highest dose activity change, negative = inhibition, most hits filed as inhibitors;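 note: plate controls were vehicle for no effect and reference inhibitor for full effect; nearly all actives have a fitted effect of over 55% in size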
# Target sequence (P08659 whole entry, looked up): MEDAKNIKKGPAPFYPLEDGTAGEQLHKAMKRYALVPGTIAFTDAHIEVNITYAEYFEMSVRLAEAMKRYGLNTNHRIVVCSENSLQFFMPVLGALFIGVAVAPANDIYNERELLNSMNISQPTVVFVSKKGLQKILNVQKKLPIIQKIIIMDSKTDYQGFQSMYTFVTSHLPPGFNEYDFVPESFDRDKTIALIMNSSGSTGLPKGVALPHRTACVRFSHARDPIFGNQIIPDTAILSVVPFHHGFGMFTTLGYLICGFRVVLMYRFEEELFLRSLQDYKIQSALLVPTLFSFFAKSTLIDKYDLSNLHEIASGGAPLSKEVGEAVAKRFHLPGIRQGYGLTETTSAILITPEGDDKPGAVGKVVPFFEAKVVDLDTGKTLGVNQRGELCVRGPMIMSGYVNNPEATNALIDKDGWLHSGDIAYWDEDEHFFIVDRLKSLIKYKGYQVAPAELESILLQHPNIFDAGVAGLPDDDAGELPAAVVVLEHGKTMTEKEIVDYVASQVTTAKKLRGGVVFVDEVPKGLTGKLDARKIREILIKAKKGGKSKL
#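 Purified P. pyralis luciferase, 10 nM final, with Km-level 10 uM D-luciferin and 10 uM ATP in 50 mM Tris acetate pH 7.5, 10 mM Mg acetate, 0.01% Tween-20, 0.05% BSA; 6-point qHTS titration about 60 µM downward; luminescence read.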
# SMN2 splice enh – qHTS Assay for Enhancers of SMN2 Splice Variant Expression; HEK293 SMN2-luciferase splicing reporter, luminescence, 30-36 h; Potency, µM (series often up to 46.1 µM), for inactives: at the highest dose activity change, positive = activation, hits mostly activators; 210,000 tested, 2.8% active; AID 1458, 2008; note: % of control where 0% means no effect; nearly all actives have a fitted effect of over 55% in size
#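 HEK293 cells carry an SMN2 minigene-luciferase reporter in which exon 7 inclusion puts luciferase in frame. Cells were seeded at 2000 cells/well, attached for 10-12 hours, then exposed to compounds for 30-36 hours at 37C before ONE-Glo luminescence.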
# Rab9 promoter act – qHTS Assay for Rab9 Promoter Activators. 320,000 tested, 2.8% active. Huh7 Rab9 promoter-luciferase reporter, luminescence, 24 h. Potency, µM (top dose mostly 9.22 µM), inactives show at the top dose activation, negative = inhibition, actives largely listed as activators; note: % of control where 0% means no effect; nearly all actives have a fitted effect of over 60% in size
#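 Luminescence from Amplite-detected luciferase (10 minutes, ambient) reports Rab9 promoter activation. Before that, stable Rab9-luciferase Huh7 cells (1500/well, reduced-serum OP-MEM I plus 10% FBS) were exposed to compound for 24 hours at 37C.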
# NPC1 promoter act – qHTS Assay for NPC1 Promoter Activators; Huh7 NPC1 promoter luciferase reporter, 24 h; Potency, µM (series often up to 9.22 µM), for the others: at the top dose activation, usual class: activators; 320,000 tested, 2.4% active; note: % of control where 0% means no effect; nearly all actives have a fitted effect of over 60% in size
#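 Luminescence read-out of NPC1 promoter-driven luciferase in stably transfected Huh7 cells; compounds delivered in DMSO and left 24 h at 37C, 5% CO2, qHTS titration format.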
# ELG1 genotoxic – qHTS screen for small molecules that induce genotoxicity in human embryonic kidney (HEK293T) cells expressing luciferase-tagged ELG1; 330,000 tested, 1.3% active; HEK293T ELG1-luciferase reporter, luminescence, 16 h; Potency, µM (top dose mostly 46 µM), for the others: top-dose activity change, positive = activation, usual class: activators; note: % of control where 0% means no effect; nearly all actives have a fitted effect of over 60% in size
#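 Cells (2,000/well) expressing the ELG1-luciferase fusion are dosed by pin tool and kept 16 hr at 37 °C, 5% CO2. Signal comes from ONE-Glo luciferase reagent after 30 min at room temperature.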
# ELG1 DNA repair – qHTS screen for small molecules that inhibit ELG1-dependent DNA repair in human embryonic kidney (HEK293T) cells expressing luciferase-tagged ELG1 | 330,000 tested, 2.3% active | Potency, µM (titrated, usually from 46.1 µM), for the others: at the top dose activity change, negative = inhibition, hits mostly inhibitors | HEK293T ELG1-luciferase reporter, luminescence, 16 h; DNA damage induced by 5-fluorouridine; note: % is set by controls: 0 for no effect and ±100 for the full control effect; nearly all actives have a fitted effect of over 55% in size
#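 HEK293T cells expressing luciferase-tagged ELG1 (2,000/well) received 5-Fluorouridine plus compound or DMSO for 16 hr at 37 °C. Luciferase was read by ONE-Glo luminescence after 30 min at room temperature.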
# * marks the source's active call; other numbers are inactive results; ? = inconclusive; . = not tested or not shown. Hits are enriched below; roughly 9.2% of the tested compounds scored in any of these assays. Calls come from the whole dose curve; as a rule, active = well fitted curve in the direction sought with a large enough effect; inconclusive = small, poorly fitted or top-dose-only effect, or another doubt; inactive = no such curve, though single readings can be large; an effect the other way counts as inactive or inconclusive. Potency is the fitted concentration of half-maximal effect.
SMILES,FLuc modulator,SMN2 splice enh,Rab9 promoter act,NPC1 promoter act,ELG1 genotoxic,ELG1 DNA repair
CC1CCc2c(sc(NC(=O)c3nc4ncccn4n3)c2C#N)C1 (configuration not stated),7.6µM*,.,4.5µM*,3.2µM*,?,?
CN(C(=O)C1CCCO1)c1nnc(-c2ccccn2)s1 (configuration not stated),15µM*,3%,25%,12%,?,?
CC(C)(C)OC(=O)C[C@@H]1C/C=C\C[C@@H](CC(=O)N[C@@H](CO)Cc2ccccc2)C(=O)NC[C@@H](c2ccccc2)OC1=O,.,.,.,.,-5%,7.3µM*
CCC(CC)C(=O)Nc1cccc(C(=O)Nc2nccs2)c1,0%,-25%,-2%,-4%,-7%,?
CC(Sc1nc(N)cc(=O)[nH]1)C(=O)Nc1sc2c(c1C#N)CCCC2 (configuration not stated),?,-61%,-2%,-10%,-1%,8.2µM*
CC(=O)Nc1ccc(OCC(O)Cn2c(C)nc3ccccc32)cc1 (configuration not stated),0%,-48%,-5%,14%,-6%,13%
COC(=O)c1c(C)[nH]c(C(=O)OCC(=O)c2ccc(C)s2)c1C,.,.,.,.,13%,?
C/C(=N\Nc1cc(N2CCOCC2)ncn1)c1ccc(O)cc1,19µM*,.,3%,0%,9%,21%
CCOCCc1nnc(NC(=O)c2cc(OC)c(OC)c(OC)c2)s1,0%,16µM*,2%,-1%,3%,5%
CCCC1c2ccc(C)n2CCN1C(=O)Nc1ccccc1Cl (configuration not stated),12µM*,?,26%,20%,14%,?
Oc1c(C=Nc2ccc(Cl)cn2)sc2ccccc12,0.34µM*,.,?,?,5.8µM*,?
O=C(NCCC1=CCCCC1)C1CC(=O)N(Cc2ccccc2)C1 (configuration not stated),5%,.,2%,-3%,1%,3%
COc1cc(-c2ccc3c(=O)c4ccccc4sc3c2)cc(OC)c1OC,.,.,.,.,9%,11%
Cc1ccc(NC(=O)c2cccc(NC3=NC4CS(=O)(=O)CC4S3)c2)cc1C (configuration not stated),13µM*,.,-4%,1%,4%,?
O=C1c2ccccc2C(=O)N1Cc1cc(-c2ccccc2)no1,-12%,-77%,-7%,0%,-1%,7%
CCOc1ccc(NC(=O)CCc2ccc(C)o2)cc1,-18%,.,-3%,15%,9%,?
CN(C(=O)C1CCOC1)c1nnc(-c2ccccn2)s1 (configuration not stated),15µM*,80%,?,30%,21µM*,?
COc1cccc(NC(=O)CC(=O)c2ccccc2)c1,17µM*,.,2.8µM*,3.5µM*,?,?
COc1ccc(N=C2S/C(=C\c3cc(C)n(C)c3C)C(=O)N2CC(C)C)cc1,-4%,-3%,-2%,0%,-5%,?
Cc1noc(C)c1C(=O)N1CCC[C@@]2(CCN(C(c3ccccc3)c3ccccc3)C2)C1,.,-5%,.,.,.,.
C/C(=C\c1ccccc1)C(=O)Nc1ccc(Cl)cn1,?,.,0.79µM*,1.8µM*,9.2µM*,?
O=C(c1cc(-c2ccccc2Cl)nc2ccccc12)N1CCN(c2ccccc2O)CC1,5%,.,1%,-1%,-8%,13µM*
Cc1nn(C)cc1/C=C1\SC(=S)NC1=O,?,2%,-1%,-1%,0%,?
Cc1ccc2sc(N(Cc3cccnc3)C(=O)CCOc3ccccc3)nc2c1C,0%,.,.,.,.,.
